Experimental data as given in PubChem BioAssay AID1117361 (Southern Research Institute, 2015).
Hit rate of the full screen: of about 3,600 compounds, about 900 (25%) were called active. The rule behind the calls is not given here. The list is a sample of the results. Results with a measured potency or affinity are listed apart.

What follows are compounds tested against Protein Tat (Human immunodeficiency virus type 1 group M subtype B (isolate HXB2)) (UniProt P04608) (assay: inhibitors of Tat binding to TAR RNA, dose response, counter-screen for Vif-APOBEC3G degradation inhibitor project, biochemical, fluorescence polarization, FAM-labeled TAR RNA (AID 1117361)). Settings: outcome: dose series up to 100 µM unless noted; series mostly up to 100 µM.

Compound	outcome
COc1cccc(OC)c1C(=O)n1nc(C)cc1C	inactive
Cc1cc(S(=O)(=O)n2ccnc2)c(Cl)cc1Cl	inactive
O=C(Cc1ccccn1)c1ccncc1	inactive
Cc1ccc(N=Nc2ccc(O)c(/C=N\NC(=O)c3ccc(N)cc3)c2)cc1C	inactive
O=C(N/N=C/c1cccnc1)c1cc(O)c(O)c(O)c1	inactive
CCC(Sc1nc(N)c(NC(=O)c2ccc(OC)c(OC)c2)c(=O)[nH]1)C(=O)OC (stereo not given)	inactive
S=C(Nc1ccc(Oc2ccccc2)cc1)NC1CCCCC1	inactive
CCCCCCc1nc2c(=O)[nH]c3ccccc3c2o1	inactive
CCOC(=O)COn1c(=O)c(-c2ccc(Cl)cc2)[n+]([O-])c2ccccc21	inactive
COc1ccccc1OCC(=O)NCC1CCCN(Cc2cnn(C(C)C)c2)C1 (stereo not given)	inactive
CCC(C)c1c(O)nc(SCC(=O)N2CCOCC2)[nH]c1=O (stereo not given)	inactive
CC1(C)CCC(=O)c2ccccc21	inactive
O=C(Oc1ccccc1)c1cccc2cccnc12	inactive
CC(C)Cn1c(CCC(=O)O)ccc1-c1cccs1	inactive
O=C(O)CCC(=O)N(Cc1cccs1)Cc1cccs1	inactive
CCc1ccc(-c2nc(SCC(=O)NC3CCS(=O)(=O)C3)n[nH]2)cc1 (stereo not given)	inactive
O=C(CNC(=O)Cn1cnc2sc3c(c2c1=O)CCCC3)NCc1ccccn1	inactive
Cc1cc(NC(=O)c2cncc(Br)c2)no1	inactive
O=C1c2ccccc2C(=O)N1OCCOCCOCCBr	inactive
O=C1CCC(CCC(=O)N2CCCC(C(=O)c3ccc4c5c(cccc35)CC4)C2)=NN1 (stereo not given)	inactive
Cc1ccc(OCc2ccc(C(=O)NN)o2)cc1C	inactive
CN(C)C(=O)c1ccc(COc2ccccc2Br)o1	inactive

Compound	outcome
CCOC(=O)c1cc2c(c(CCO)n1)[C@H](CCO)N(S(=O)(=O)C(C)(C)C)C2	inactive
Cc1ccc(-n2c(SCC(=O)NCC3CCCO3)nc3c(c2=O)SCC3)cc1 (stereo not given)	inactive
Cc1cccc(-n2c(N)cc(=O)nc2SCC(=O)NC2CCCCC2)c1	inactive
COc1ccc(OC)c(NC(=O)CSc2nnc(CCCO)n2-c2ccccc2)c1	inactive
O=C(CSc1nnc(-c2cccnc2)n1C1CCCCC1)NC1CCCCC1	inactive
O=C(Cc1cc(=O)[nH]c(=O)[nH]1)NCC1CCCO1 (stereo not given)	inactive
COc1ccc(-n2c(Cc3cccn3C)nnc2SCC(=O)Nc2ccccc2)cc1	inactive
N#Cc1ccccc1S(=O)(=O)N1CCN(C(=O)CN2CCCC2c2cccs2)CC1 (stereo not given)	inactive
COc1ccc(C(C)NC(=O)C2C(=O)NC3(C)CC2c2ccccc2O3)cc1 (stereo not given)	inactive
O=C(O/N=C\c1ccc(N2CCCCC2)c([N+](=O)[O-])c1)c1c(F)cccc1F	inactive
Nc1nc2n(n1)C(c1c(F)cccc1Cl)CC(c1ccc(F)cc1)N2 (stereo not given)	inactive
CCOC(=O)Cn1c(=O)c2c(nc3n2CCN3Cc2ccccc2)n(C)c1=O	inactive
O=C(Nc1ccccc1)c1ccc(S(=O)(=O)N(CCO)CCO)cc1	inactive
COc1ccccc1NC(=O)C12CC3CC(C1)CC(c1ccc(C)cc1)(C3)C2	inactive
COc1ccc(N=c2scc(-c3ccc(OC)cc3)n2CCO)cc1	inactive
COc1cc(OC)cc(C(=O)NNC(=O)c2ccccc2Br)c1	inactive
O=C(c1ccccc1Br)N1CCN(c2ccccc2)CC1	inactive
CC1=CC(C)(C)n2c(O)c(N=NC(N)=S)c3c(C)c(C)cc1c32	inactive
COc1ccccc1Oc1coc2cc(OC(=O)N3CCOCC3)ccc2c1=O	inactive
O=C(O)c1ccc(Sc2nnnn2-c2ccccc2)c([N+](=O)[O-])c1	inactive
CCCCN(C)C(=O)c1cn(CC)c2ccc(S(=O)(=O)N(C)C)cc2c1=O	inactive
O=C(CCCc1c[nH]c2ccccc12)N1CCOCC1	inactive

Compound	outcome
COc1ccccc1C(=O)Nc1ccc(S(=O)(=O)Nc2cc(C)nc(C)n2)cc1	inactive
O=C(O)c1ccc(NS(=O)(=O)c2cccc(C(=O)Nc3ccc([N+](=O)[O-])cc3)c2)cc1	inactive
CCn1c(C(=O)N2CCCC(C(=O)NCCc3ccc(C)cc3)C2)cc2sccc21 (stereo not given)	inactive
CCCNC(=O)c1cccc(Cn2nc(C)c(Br)c2C)c1	inactive
CCCCOCCCNC(=O)c1ccc(OCC)cc1	inactive
O=C(NC1CCCC1)c1ccc(CNc2c(N3CCOCC3)c(=O)c2=O)cc1	inactive
CC1(C)Oc2ccc(C(=O)NC3CCCC3)cc2N(CC(=O)NC2CCCC2)C1=O	inactive
CCC(Nc1nc(-c2ccccc2)nc2ccccc12)C(=O)O (stereo not given)	inactive
Clc1ccc(Sc2oc(/C=N/n3cnnc3)cc2Br)cc1	inactive
O=C1C(Cl)=C(Nc2ccc3cn[nH]c3c2)C(=O)c2ccccc21	inactive
C/C(=N\NC(=O)C(C)Oc1ccc([N+](=O)[O-])cc1)c1ccccn1 (stereo not given)	inactive
COC(=O)C1=C(C)N(C)C(C)=C(C(=O)OC)C1c1ccc(F)c(Br)c1	inactive
COc1cc(OC)cc(C(=O)NC2CCN(C(=O)N3c4ccccc4Sc4ccccc43)CC2)c1	inactive
Nc1c(-c2ccccc2Cl)cnn1-c1cccc([N+](=O)[O-])c1	inactive
COc1ccc(-c2[nH]c(-c3ccc(C)cc3)nc2SCC(=O)NCc2ccco2)cc1OC	inactive
COC(=O)Nc1sc2c(c1C(=O)NCc1ccco1)CCCC2	inactive
O=C1CC(SC(=Nc2ccccc2)Nc2ccccc2)C(=O)N1c1ccc(Cl)cc1 (stereo not given)	inactive
O=C(NCc1ccc(F)cc1)C1CCCN(C(=O)Nc2ccccc2)C1 (stereo not given)	inactive
CCOC(=O)CC1COc2ccccc2N1C(=O)c1ccc(C)cc1 (stereo not given)	inactive
CS(=O)(=O)NCc1nnc(SCc2ccccc2C(F)(F)F)o1	inactive
CSc1oc(-c2ccccc2)nc1S(=O)(=O)c1ccc(C)cc1	inactive
COc1ccc2c(c1)c1ccc3c(c1n2C)C(=O)C=CC3=O	inactive

Compound	outcome
Cc1ccc2c(c1)c1ccc3c(c1n2C)C(=O)C=CC3=O	inactive
COc1cc2c(cc1NC(=O)COC(=O)Cn1cnc3ccccc31)oc1ccccc12	inactive
CCOC(=O)C(CC(=O)O)=C(c1ccccc1)c1ccccc1	inactive
CCOC(=O)CSc1nnc(-c2cccnc2)n1Cc1ccccc1	inactive
CCc1cccc(NC(=O)CN(C)S(=O)(=O)c2cccc3nsnc23)c1	inactive
O=C(OCc1c(Cl)cccc1Cl)c1cccnc1Cl	inactive
Cc1ccc(-c2csc(NC(=O)C3CC=CCC3C(=O)O)c2C(=O)OC(C)C)cc1 (stereo not given)	inactive
O=C(C1CCN(S(=O)(=O)N2CCC3(CC2)OCCO3)CC1)N1CCOCC1	inactive
O=C(C1CCCO1)N1CCC(c2nc3ccccc3[nH]2)CC1 (stereo not given)	inactive
O=C(NCC1CC1)c1ccc2c3n(nc2c1)-c1ccccc1CO3	inactive
O=C(NNC(=O)c1ccccc1O)c1cc2ccccc2o1	inactive
COc1ccc(C(=O)NCc2cn3cccc(C)c3n2)cc1OC	inactive
COc1ccc(Cl)c(NCCC(=O)O)c1	inactive
O=C(NCc1cccnc1)c1cc(S(=O)(=O)N2CCCCC2)ccc1Cl	inactive
CC(=O)Nc1ccc(/C=N/Nc2ccc(C(=O)c3c(C)cc4ccccn34)cc2[N+](=O)[O-])cc1	inactive
NS(=O)(=O)c1ccc(NC(=O)COC(=O)c2cc(Cl)ccc2[N+](=O)[O-])cc1	inactive
Clc1ccc(/C(Cc2nc3ccccc3[nH]2)=N\Nc2ccccc2)cc1	inactive
Cc1c(Cl)cccc1NC(=O)CC(Cc1ccccc1)C(=O)O (stereo not given)	inactive
COC(=O)c1cc2c(ccn2-c2ccc(F)cc2)n1CC(C)C	inactive
CC1CCN(c2nc3ccc(C(=O)N4CCN(Cc5ccccc5)CC4)cc3s2)CC1	inactive
CCOC(=O)CSc1nnc(CNC(=O)c2cccs2)n1-c1ccccc1	inactive
O=C(COC(=O)c1ccc(O)cc1O)NNC(=O)c1cccs1	inactive

Compound	outcome
COc1cccc(OC)c1OCCOCCn1cnc2ccccc2c1=O	inactive
COCC(=O)NCc1nc2ccccc2[nH]1	inactive [at 50 µM]
CCCNC(=O)COC(=O)c1ccccc1OCc1ccc(Cl)cc1	inactive
CCn1c(CNc2ccc(Cl)cc2)nnc1SCc1ccccc1	inactive
CCOC(=O)CSc1nnc(CNc2ccc(Cl)cc2)n1-c1ccccc1	inactive
Clc1ccc(CNc2ccc(CNc3ncn[nH]3)cc2)c(Cl)c1	inactive
COc1cccc(/C=N/NC(N)=S)c1OCc1ccccc1Cl	inactive
CCOc1cc(Cl)c(S(=O)(=O)NCc2ccccn2)cc1Cl	inactive
CCc1ccc(N2C(=O)Cc3c2nc(N)c(C#N)c3N)cc1	inactive
CCOC(=O)Cn1nc(-c2ccccc2)c2cnc3ccc(C)cc3c21	inactive
O=C1CC(c2c(F)cccc2Cl)C2=C(COC2=O)N1 (stereo not given)	inactive
COc1cccc(CC(=O)N2CCCC(CO)(Cc3ccc(F)cc3F)C2)c1 (stereo not given)	inactive
Cc1ccc(C(=O)COC(=O)CNC(=O)C(c2ccccc2)c2ccccc2)cc1[N+](=O)[O-]	inactive
C=CCn1c(SCC(=O)c2c(N)n(C)c(=O)n(C)c2=O)nnc1-c1ccccc1F	inactive
O=c1c2c(-c3ccco3)csc2nc(SCc2cn3cccnc3n2)n1-c1ccccc1	inactive
N#CCOC(=O)c1sccc1-n1cccc1	inactive
O=C(CSc1nnc(-c2ccc(F)cc2)o1)Nc1ccc(S(=O)(=O)N2CCCC2)cc1	inactive
Cc1nnc(NC(=O)c2ccc(C)c(S(=O)(=O)N3CCOCC3)c2)s1	inactive
Cc1ccc(C(=O)Nc2cccc(C(=O)O)c2)cc1S(=O)(=O)N1CCOCC1	inactive
N#CC(=C1SC=CS1)c1nc(-c2ccccc2)cs1	inactive
CCOC(=O)C1CCN(c2ncnc3cc(OC)c(OC)cc23)CC1	inactive
CCOC(=O)C1CCN(Cc2cnc(Oc3ccc(OC)cc3)s2)CC1	inactive
